Consider 21 compounds from PubChem BioAssay (NCATS).

Experiment [1] in a line: Quantitative High-Throughput drug screen in 47 multiple myeloma cell lines against the NCATS MIPE library collection: KMS27_JCRB cell viability assay (AID 1918970). Further: nearly all actives have a fitted effect of over 30% in size. Further: potency means the concentration at half of the fitted maximal effect. In outline: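 Each line is seeded at 500 cells per well and treated with library compounds for 48 hours under 37 °C, 5% CO2. CellTiter-Glo is then added for 5 min at room temperature before median relative luminescence is recorded.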

Experiment [2] is described as follows: Quantitative High-Throughput drug screen in 47 multiple myeloma cell lines against the NCATS MIPE library collection: KMS12BM_JCRB cell viability assay (AID 1918971). Further: nearly all actives have a fitted effect of over 35% in size. Further: potency means the concentration at half of the fitted maximal effect. Put shortly: (§1)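 We plated 500 myeloma cells per well, pinned in MIPE 4.0 compounds, and incubated for 48 hours at 37C. ATP was then quantified with CellTiter-Glo, with DMSO and media-only wells defining 100% and 0%.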

Experiment [3] can be described thus: Quantitative High-Throughput drug screen in 47 multiple myeloma cell lines against the NCATS MIPE library collection: KMS12PE_JCRB cell viability assay (AID 1918972). Further: nearly all actives have a fitted effect of over 30% in size. Further: potency means the concentration at half of the fitted maximal effect. In outline:
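Viability readout: CellTiter-Glo luminescence following 5 min room-temperature incubation with reagent. Prior exposure: 48 h, 37C, humidified 5% CO2, 500 cells per well.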

Experiment [4] in a line: Quantitative High-Throughput drug screen in 47 multiple myeloma cell lines against the NCATS MIPE library collection: KMS20_JCRB cell viability assay (AID 1918973). Further: nearly all actives have a fitted effect of over 45% in size. Further: potency means the concentration at half of the fitted maximal effect. Put shortly:
(§2)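 Inhibition of cell viability is measured here. Each line was plated at 500 cells per well, treated with MIPE 4.0 drugs, kept 48 hours at 37C, then assayed for ATP content by CellTiter-Glo luminescence.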

The nature of experiment [5]: Quantitative High-Throughput drug screen in 47 multiple myeloma cell lines against the NCATS MIPE library collection: OCIMY1_PLB cell viability assay (AID 1918979). Further: nearly all actives have a fitted effect of over 35% in size. Further: potency means the concentration at half of the fitted maximal effect. In outline:
(§3)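 Cells were exposed to library compounds for 48 hours, after which ATP was measured by CellTiter-Glo. Signal was taken as median relative luminescence units.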

The nature of experiment [6]: Quantitative High-Throughput drug screen in 47 multiple myeloma cell lines against the NCATS MIPE library collection: MM1S_ATCC cell viability assay (AID 1918980). Further: nearly all actives have a fitted effect of over 45% in size. Further: potency means the concentration at half of the fitted maximal effect. In outline: as §3
Experiment [7] in a line: Quantitative High-Throughput drug screen in 47 multiple myeloma cell lines against the NCATS MIPE library collection: MM1R_ATCC cell viability assay (AID 1918981). Further: nearly all actives have a fitted effect of over 35% in size. Further: potency means the concentration at half of the fitted maximal effect. In outline: as §3
A short description of experiment [8]: Quantitative High-Throughput drug screen in 47 multiple myeloma cell lines against the NCATS MIPE library collection: LP1_DSMZ cell viability assay (AID 1918982). Further: nearly all actives have a fitted effect of over 35% in size. Further: potency means the concentration at half of the fitted maximal effect. Put shortly: as §3
The nature of experiment [9]: Quantitative High-Throughput drug screen in 47 multiple myeloma cell lines against the NCATS MIPE library collection: L363_DSMZ cell viability assay (AID 1918984). Further: nearly all actives have a fitted effect of over 40% in size. Further: potency means the concentration at half of the fitted maximal effect. In outline:
as §3

Experiment [10] is described as follows: Quantitative High-Throughput drug screen in 47 multiple myeloma cell lines against the NCATS MIPE library collection: OCIMY5_PLB cell viability assay (AID 1918988). Further: nearly all actives have a fitted effect of over 65% in size. Further: potency means the concentration at half of the fitted maximal effect. In outline: as §3
The nature of experiment [11]: Quantitative High-Throughput drug screen in 47 multiple myeloma cell lines against the NCATS MIPE library collection: OPM1_PLB cell viability assay (AID 1918989). Further: nearly all actives have a fitted effect of over 40% in size. Further: potency means the concentration at half of the fitted maximal effect. Put shortly: as §3
Experiment [12] is described as follows: Quantitative High-Throughput drug screen in 47 multiple myeloma cell lines against the NCATS MIPE library collection: SKMM1_PLB cell viability assay (AID 1919863). Further: nearly all actives have a fitted effect of over 35% in size. Further: potency means the concentration at half of the fitted maximal effect. The settings on record: SKMM1 myeloma viability, CellTiter-Glo ATP, 48 h; viability: active compounds read low. Put shortly: as §3
(In general: ATP-based viability assays read luminescence as a measure of living cells.)

The nature of experiment [13]: Quantitative High-Throughput drug screen in 47 multiple myeloma cell lines against the NCATS MIPE library collection: KMS21BM_JCRB cell viability assay (AID 1918974). Further: potency means the concentration at half of the fitted maximal effect. The settings on record: ATP luminescence, 48 h; viability: at 45.8 µM (top of the series) unless noted. In outline:
as §2

Experiment [14] can be described thus: Quantitative High-Throughput drug screen in 47 multiple myeloma cell lines against the NCATS MIPE library collection: MMM1_PLB cell viability assay (AID 1918976). Put shortly: as §3
The nature of experiment [15]: Quantitative High-Throughput drug screen in 47 multiple myeloma cell lines against the NCATS MIPE library collection: MOLP8_DSMZ cell viability assay (AID 1918977). Further: nearly all actives have a fitted effect of over 45% in size. Further: potency means the concentration at half of the fitted maximal effect. In outline:
as §3

Experiment [16] can be described thus: Quantitative High-Throughput drug screen in 47 multiple myeloma cell lines against the NCATS MIPE library collection: NCIH929_DSMZ cell viability assay (AID 1918978). Further: nearly all actives have a fitted effect of over 35% in size. Further: potency means the concentration at half of the fitted maximal effect. In outline: as §3
The nature of experiment [17]: Quantitative High-Throughput drug screen in 47 multiple myeloma cell lines against the NCATS MIPE library collection: KMS28PE_JCRB cell viability assay (AID 1918983). Further: nearly all actives have a fitted effect of over 35% in size. Further: potency means the concentration at half of the fitted maximal effect. In outline:
as §3

A short description of experiment [18]: Quantitative High-Throughput drug screen in 47 multiple myeloma cell lines against the NCATS MIPE library collection: KMS26_JCRB cell viability assay (AID 1918975). Further: nearly all actives have a fitted effect of over 45% in size. Further: potency means the concentration at half of the fitted maximal effect. In outline:
as §1

Experiment [19] is described as follows: Quantitative High-Throughput drug screen in 47 multiple myeloma cell lines against the NCATS MIPE library collection: KMS34_JCRB cell viability assay (AID 1918985). Further: nearly all actives have a fitted effect of over 40% in size. Put shortly: as §3
A short description of experiment [20]: Quantitative High-Throughput drug screen in 47 multiple myeloma cell lines against the NCATS MIPE library collection: OCIMY7_PLB cell viability assay (AID 1918987). Further: nearly all actives have a fitted effect of over 65% in size. In outline:
as §3

Results filed as inconclusive are left out. Values without a mark were called inactive. The source made the active and inactive calls. The call rests on the fitted dose curve; in most records, active means well fitted curve in the direction sought with a large enough effect; inconclusive means small, poorly fitted or top-dose-only effect, or another doubt; inactive means no such curve, though single readings can be large; an effect the other way counts as inactive or inconclusive.

Consider `CC(CCc1ccc(O)cc1)NCCc1ccc(O)c(O)c1` (stereo not given), for which the Potency in [1] was 18.7 µM (active); in [2], 14.8 µM (active); in [3] it was 20.9 µM (active); in experiment [5] it was 18.7 µM (active); in [6] it was 10.5 µM (active); in experiment [7], 18.7 µM (active). The Potency was 20.9 µM (active) in [8]; 18.7 µM (active) in [9]; 20.9 µM (active) in experiment [10]; 26.4 µM (active) in experiment [11]; 18.7 µM (active) in experiment [12]. For the same compound, in experiment [4], the Potency result was “inactive”.
Regarding `C[C@](N)(Cc1ccc(O)c(O)c1)C(=O)O`, the Potency result in [1], in [3] and in [9] was “inactive” throughout. In addition, the Potency in experiment [4] was 16.6 µM (active); in experiment [13], 20.9 µM (active); in experiment [14], 5.26 µM (active); in [15] it was 13.2 µM (active); in experiment [5], 16.6 µM (active); in experiment [7] it was 20.9 µM (active).
Take `Nc1nc2c(ncn2COC(CO)CO)c(=O)[nH]1`: the Potency in [1] was 10.5 µM (active); in [2], 18.7 µM (active); in experiment [3] it was 14.8 µM (active); in [4], 1.05 µM (active); in experiment [16], 9.35 µM (active); in [5], 18.7 µM (active). Moreover, the Potency in experiment [7] is 20.9 µM (active); in [8], 23.5 µM (active); in [17] it was 20.9 µM (active); in experiment [9], 20.9 µM (active); in [10], 20.9 µM (active); in experiment [11] it was 16.6 µM (active).
For the compound `CN1CCN(C2=Nc3cc(Cl)ccc3Nc3ccccc32)CC1`, the Potency result in [1], in experiment [2], in [18], in [15], in experiment [5] and in experiment [7] was “inactive” each time. Besides, the Potency result in [8], in experiment [17] and in [10] was “inactive” in each case. Moreover, the results for the Potency in experiment [6] and in experiment [11] were 14.8 µM (active) and 23.5 µM (active), respectively.
Consider `CC1COc2c(N3CCN(C)CC3)c(F)cc3c(=O)c(C(=O)O)cn1c23` (stereo not given), for which the Potency in [1] is 18.7 µM (active); in experiment [13] it was 5.26 µM (active). Moreover, the Potency result in experiment [2], in [15], in experiment [16], in [5], in experiment [7] and in [8] was “inactive” each time. Further, the Potency entry in [17] and in experiment [11] was “inactive” throughout.
Usually viability stands for a read-out of living cells in per cent, often relative to untreated cells. Regarding `CN(C)C(=N)N=C(N)N`, the Potency entry in experiment [1], in [3], in experiment [4], in experiment [16], in experiment [5] and in experiment [6] was “inactive” throughout. Moreover, the Potency entry in [7] and in [11] was “inactive” in each case. The Potency in [17] was 0.833 µM (active). In addition, the viability in experiment [12] was 138%.
For the compound `Cc1ccc(C(=O)Nc2ccc(S(=O)(=O)O)c3cc(S(=O)(=O)O)cc(S(=O)(=O)O)c23)cc1NC(=O)c1cccc(NC(=O)Nc2cccc(C(=O)Nc3cc(C(=O)Nc4ccc(S(=O)(=O)O)c5cc(S(=O)(=O)O)cc(S(=O)(=O)O)c45)ccc3C)c2)c1`, in [13], the Potency result was “inactive”.
Consider `CCOC(=O)c1ncn2c1CN(C)C(=O)c1cc(F)ccc1-2`, for which the Potency in experiment [14] was 6.62 µM (active).
Still for that read-out and setting: next, `Clc1ccccc1C(c1ccccc1)(c1ccccc1)n1ccnc1`: 23.5 µM (active).
As to `N[C@@H](Cc1c[nH]c2ccc(O)cc12)C(=O)O`, the Potency entry in [3], in experiment [16], in experiment [5], in [7], in experiment [8] and in experiment [9] was “inactive” each time. Moreover, the Potency result in experiment [19], in [10] and in experiment [11] was “inactive” in each case. In addition, the Potency in [14] is 18.7 µM (active). For the same compound, the viability in [12] is 109%.
`COc1cc2c(c(OC)c1OC)-c1ccc(OC)c(=O)cc1[C@@H](NC(C)=O)CC2`: the Potency entry in experiment [3], in [13], in [16], in experiment [8], in experiment [9] and in [11] was “inactive” in each case.
`COc1ccccc1OCCNCC(O)COc1cccc2[nH]c3ccccc3c12` (stereo not given): the Potency is 23.5 µM (active) in experiment [18], 26.4 µM (active) in [7] and 18.7 µM (active) in experiment [10]. The Potency result in experiment [5] was “inactive”.
On to `CC(C)NCC(O)c1ccc(O)c(O)c1` (stereo not given), for which the Potency in experiment [3] was 5.26 µM (active); in experiment [4], 1.18 µM (active); in experiment [13], 0.372 µM (active); in experiment [14], 7.43 µM (active); in [15] it was 23.5 µM (active); in experiment [6], 0.166 µM (active). Besides, the Potency in [7] was 4.18 µM (active); in experiment [9] it was 1.87 µM (active); in experiment [10] it was 5.26 µM (active); in [11] it was 4.18 µM (active).
`CCOC(=O)C(C)(C)Oc1ccc(Cl)cc1`: the Potency entry in [3], in experiment [4], in experiment [15], in experiment [16], in [5] and in [8] was “inactive” in each case. Also, the Potency entry in experiment [17], in [10] and in experiment [11] was “inactive” in each case.
Regarding `CCC1(c2ccccc2)C(=O)NCNC1=O`, the Potency entry in experiment [15], in experiment [5], in [7] and in [8] was “inactive” each time. Further, the results for the Potency in [16], in experiment [6] and in experiment [11] were 1.32 µM (active), 1.05 µM (active) and 8.33 µM (active), respectively.
Consider `COc1ccccc1N1CCN(CC(O)COc2cccc3ccccc23)CC1` (stereo not given), for which the Potency entry in [3], in experiment [15], in experiment [16], in experiment [5], in experiment [8] and in [19] was “inactive” each time. Besides, the Potency in experiment [17] is 13.2 µM (active); in experiment [11], 14.8 µM (active).
As for `CC[N+](CC)(CC)CCOc1cccc(OCC[N+](CC)(CC)CC)c1OCC[N+](CC)(CC)CC`, the Potency entry in experiment [16], in experiment [5], in experiment [6], in [7], in [8] and in experiment [17] was “inactive” in each case. Besides, the Potency result in [20] and in [11] was “inactive” throughout.
Consider `Nc1ccn([C@H]2CC[C@@H](CO)O2)c(=O)n1`, for which the Potency result in [3], in experiment [15] and in experiment [17] was “inactive” each time.
As for `Clc1ccc2c(c1)C(N1CCNCC1)=Nc1ccccc1O2`, the Potency result in experiment [3], in experiment [15], in experiment [5] and in [9] was “inactive” each time. For the same compound, the Potency in experiment [4] is 20.9 µM (active); in [14], 16.6 µM (active); in experiment [16], 20.9 µM (active); in [6], 7.43 µM (active); in experiment [17], 18.7 µM (active); in [10] it was 20.9 µM (active). Also, the Potency in [11] is 20.9 µM (active).
As to `Nc1nnc(-c2cccc(Cl)c2Cl)c(N)n1`, the Potency was 23.5 µM (active) in experiment [16], 11.8 µM (active) in experiment [6] and 23.5 µM (active) in experiment [11]. Further, the Potency result in [5], in experiment [8] and in experiment [10] was “inactive” each time.
Take `NC12CC3CC(CC(C3)C1)C2`: the Potency result in experiment [2] and in experiment [17] was “inactive” each time. Further, the Potency in [16] was 16.6 µM (active); in [6] it was 1.18 µM (active); in [10], 0.0026 µM (active).
